Only some compounds are listed: those with a hit (about 2.4% of all), similar ones and a draw of the others.
ULK1 primary: inhibitors of human ULK1 kinase | O75385 | AlphaScreen Atg13 phosphorylation by ULK1, luminescence | inhibition, % at 5.96 µM | hit rate 1.9% among 30,000 | AID 1259251; in the data active means inhibition above about 43%;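 further: 0% = median of compound wells and 100% = no enzyme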
ASK1 primary: human ASK1 kinase inhibition, primary screen | Q99683 | AID 1159602 | inhibition, % at 7.44 µM | hit rate 0.99% among 22,000 | AlphaScreen MKK6 phosphorylation by ASK1, luminescence; in the data active means inhibition above about 35%;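 further: 0% = median of compound wells and 100% = no enzyme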
TruHits interf: AlphaScreen optical interference dose response, ASK1 counter-screen; shares compounds with ASK1 primary; AlphaScreen TruHits beads, signal interference counterscreen; IC50, µM; hit rate 20% among 220;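 active means IC50 of 10 µM or lower in the counterscreen; inactive means IC50 above 10 µM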;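 further: loss of AlphaScreen light from TruHits beads alone with no ASK1 enzyme present; potency of signal reduction so a low IC50 flags an assay artifact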
An asterisk follows results filed as active.

Results for CCOC(=O)C1=C(C)NC2=C(C(=O)CC(C)(C)C2)C1c1cc(OC)c(OC)c(OC)c1 (stereo not given) ?
ULK1 primary: 3

Results for O=C(Nc1ccc2[nH]ncc2c1)C1CCCN(C(=O)C(O)c2ccc(C(F)(F)F)cc2)C1 (stereo not given) ?
ULK1 primary: 6; ASK1 primary: 4

Results for CC(C)n1cnc2c(Nc3ccc4c(c3)OCO4)nc(Nc3cccc(N(C)C)c3)nc21 ?
ULK1 primary: 16; ASK1 primary: 37*; TruHits interf: >20

What do the screens show for `CN1CCN(c2ncc(-c3ccc(F)cc3)cn2)CC1`?
ULK1 primary: 2

Results for O=C(Nc1ccc(N2CCOCC2)cc1)c1cnc(NCCN2CCOCC2)s1 ?
ULK1 primary: 0; ASK1 primary: -1

What do the screens show for `COc1cc2nc(Nc3cccc(N(C)C)c3)nc(NCc3cccc(C(F)(F)F)c3)c2cc1OC`?
ULK1 primary: -15; ASK1 primary: 38*; TruHits interf: inactive

How did NC(=O)c1ccccc1Nc1nc(Nc2ccc(F)cc2)ncc1Cl do in these assays?
ULK1 primary: 85*; ASK1 primary: -66

How did COc1cc2nc(Nc3ccc(-n4ccnc4)cc3)nc(Nc3ccc(N4CCOCC4)cc3)c2cc1OC do in these assays?
ULK1 primary: -2; ASK1 primary: 17

How did c1ccc(Oc2ccc(Nc3nc(-c4csc5ccccc45)nc4c3ncn4C3CCCCC3)cc2)cc1 do in these assays?
ULK1 primary: 3; ASK1 primary: 13

What do the screens show for `O=C(Cc1csc(NC(=O)c2ccccc2)n1)Nc1ccc(F)c(F)c1`?
ULK1 primary: -7

How did COc1cc(N2CCOCC2)ccc1Nc1cc(Nc2ccccc2-c2ncccn2)c(C(F)(F)F)cn1 do in these assays?
ULK1 primary: 9; ASK1 primary: 7

How did COc1ccccc1N1C(=O)c2cccc3c(C(=O)O)ccc(c23)C1=O do in these assays?
ULK1 primary: 7

How did COc1ccc(CCNc2nc(N3CCN(Cc4ccc5c(c4)OCO5)CC3)nc3c2ncn3C2CCCCC2)cc1 do in these assays?
ULK1 primary: 15; ASK1 primary: 48*; TruHits interf: >23

What do the screens show for `CN(C)c1cccc(Nc2nccc(NC3CC3)n2)c1`?
ULK1 primary: 0; ASK1 primary: -1

How did COc1cc(NC(=O)c2cccc(-n3cc(NC(=O)Nc4ccc(-c5ccccc5)cc4)cn3)c2)cc(OC)c1OC do in these assays?
ULK1 primary: -30; ASK1 primary: 49*; TruHits interf: >19

What do the screens show for `Cc1ncn(-c2ccc(Nc3ncc4cccc(-c5ncco5)c4n3)cc2)n1`?
ULK1 primary: 72*; ASK1 primary: -11

What do the screens show for `Cc1ccccc1OCc1nc2ccc(-c3cn[nH]c3)cc2c(=O)[nH]1`?
ULK1 primary: -14; ASK1 primary: 14

How did CNC(=O)c1ccccc1Nc1nc(Nc2ccc(N3CCOCC3)c(F)c2)ncc1Cl do in these assays?
ULK1 primary: 90*; ASK1 primary: -60

What do the screens show for `Cc1cnc(-c2cccc(N)c2)nc1NCCN1CCOCC1`?
ULK1 primary: -2; ASK1 primary: -1

How did O=c1ccc(-c2cccs2)cn1Cc1ccc(F)cc1F do in these assays?
ULK1 primary: 19

How did c1cncc(CNc2nc(Nc3ccc(N4CCOCC4)cc3)c3ncn(C4CCCCC4)c3n2)c1 do in these assays?
ULK1 primary: 62*; ASK1 primary: -22

How did Cc1ccc2nc(NC(=O)c3c(C(=O)O)cccc3[N+](=O)[O-])sc2c1 do in these assays?
ULK1 primary: -5

How did COc1ccc(/C(C)=N/NC(=O)Nc2ccccc2)c(OC)c1 do in these assays?
ULK1 primary: 0

Results for COc1ccc(CCNc2nc(Nc3ccccc3)nc3c2ncn3C2CCCCC2)cc1 ?
ULK1 primary: 6; ASK1 primary: 25

What do the screens show for `COc1cc(Nc2cc(Nc3ccccc3)ncn2)cc(OC)c1OC`?
ULK1 primary: -2; ASK1 primary: 8

Results for O=C(Nc1ccc(N2CCOCC2)cc1)c1cc(NCCCN2CCCC2=O)nc2ccccc12 ?
ULK1 primary: 51*; ASK1 primary: -9

What do the screens show for `c1ccc(-c2nc(NCCCn3ccnc3)cc(-c3cccnc3)n2)cc1`?
ULK1 primary: 3

What do the screens show for `O=C(Nc1ccc2oc(-c3ccccc3F)cc(=O)c2c1)c1ccncc1`?
ULK1 primary: -5

How did CCOC(=O)c1ccc(NC(=O)C(=O)NCc2ccc(/C=C(/C#N)C(N)=O)o2)cc1 do in these assays?
ULK1 primary: 0

Results for COc1ccc(-c2nc(NCc3cccnc3)c3ncn(-c4ccccc4)c3n2)cn1 ?
ULK1 primary: 24; ASK1 primary: -44

How did CN(c1ncccc1CNc1cc(Nc2ccc3c(c2)CC(=O)N3)ncc1C(F)(F)F)S(C)(=O)=O do in these assays?
ULK1 primary: 31; ASK1 primary: 12

How did Oc1ccc(CCNc2nc(Nc3ccc4ncccc4c3)nc3nc[nH]c23)cc1 do in these assays?
ULK1 primary: 60*; ASK1 primary: -29

How did c1ccc(Nc2nc(Nc3ccc4ncccc4c3)nc3nc[nH]c23)cc1 do in these assays?
ULK1 primary: 24; ASK1 primary: -29

How did CC(C)N(CCNc1cc(-c2ccc(C(=O)NC3CC3)cc2)ncn1)C(C)C do in these assays?
ULK1 primary: -32; ASK1 primary: 2

What do the screens show for `CCN(CC)c1nc(N)nc(N2CCOCC2)n1`?
ULK1 primary: 6; ASK1 primary: 6

How did Cc1cc(NCC2CCCO2)nc(Nc2ccc(N3CCOCC3)cc2)n1 (stereo not given) do in these assays?
ULK1 primary: 1; ASK1 primary: -14

How did COc1cc(Nc2nc(NCCCN3CCCC3=O)nc3c2ncn3-c2ccccc2)cc(OC)c1OC do in these assays?
ULK1 primary: -1; ASK1 primary: 12

How did COc1ccc(CCNc2nc(Nc3ccc(N4CCOCC4)cc3)nc3c2ncn3-c2ccccc2)cc1 do in these assays?
ULK1 primary: 12; ASK1 primary: 37*; TruHits interf: inactive

Results for Cc1ccc(CNC(=O)Cn2c(CO)cnc2SCc2ccc(F)cc2)cc1 ?
ULK1 primary: 7

Results for COc1cc(OC)nc(Oc2ccccc2/C=N/NC(N)=S)n1 ?
ULK1 primary: 2

What do the screens show for `FC(F)(F)c1ccc(Cn2cnc3c(NC4CCN(Cc5ccccc5)CC4)nc(Nc4ccc(N5CCOCC5)cc4)nc32)cc1`?
ULK1 primary: 6; ASK1 primary: 40*; TruHits interf: inactive

Results for CCN(CC)C(=O)C1CCCN(c2cc(NCCO)ncn2)C1 (stereo not given) ?
ULK1 primary: 6; ASK1 primary: -9

Results for c1cc(Nc2cc(Nc3ccc4c(c3)OCO4)ncn2)ncn1 ?
ULK1 primary: 60*; ASK1 primary: 23

Screening results as filed in PubChem BioAssay.
